According to PubChem BioAssay (Tox21):
Values without a mark were called inactive. Entries that show only a call come without a potency. The source made the active and inactive calls. Calls follow the shape of the dose curve; as a rule, active = well fitted curve in the direction sought with a large enough effect in the repeat runs; inconclusive = weak or mixed curves; inactive = flat fitted curve, though single readings scatter.

Assay: qHTS assay to test for compound auto fluorescence at 590 nm (red) in HEK293 cell free culture (AID 720683)
Settings: cell-free medium autofluorescence, Ex540/Em590 red; series mostly up to 91.3 µM
From the text: U.S. Tox21 Program National Center for Advancing Translational Sciences [NCATS] NIH Chemical Genomics Center [NCGC] U.S. Environmental Protection Agency [EPA] National Institutes of Environmental Health Sciences [NIEHS] National Toxicology Program [NTP] U.S. Food and Drug Administration [FDA] Tox21 Assay Overview: Compound auto fluorescence often interferes with screening of the compound library against various biological targets and signaling pathways. Some of these compounds may have fluorophoric properties. Such properties may interfere with the assay outputs resulting in false positives and/or negatives. To decrease such complications and ensure the compound activities are relevant in terms of biological response, the Tox21 10K compound library was screened for auto fluorescence. From the fluorophores used as reporter signals in our screening assays, the auto fluorescence equivalencies of compounds against three fluorophores have been evaluated: Triamterene, Fluorescein and Rose Bengal sodium for blue, green and red fluorescence, respectively. The fluorescence intensities were measured using Excitation/Emission wavelengths at 405/460nm, 485/535nm and 540/590nm for blue, green and red labels, respectively. This assay includes the red fluorescence data.
Tox21 Assay Protocol Summary: 5 uL of culture medium (DMEM containing 10% FBS) per well was dispensed into black wall/clear bottom 1536-well plates using a Multidrop Combi Dispenser (ThermoFisher Scientific, Waltham, MA). After 23 nL compound or DMSO vehicle was transferred into assay plate by a pintool work station (Kalypsys, San Diego, CA), fluorescence intensities in the assay plates were measured by an Envision (PerkinElmer, Shelton, CT) plate reader using three labels for measuring blue, green and red fluorescence at […] 460, 535 and 590nm respectively.
Potency is read from the fitted curve at half-maximal effect; tags tell the direction and shape of the fitted curve or compound fluorescence and quenching.

SMILES | Potency | fluorescence, % of fluorescent control
O=C(OCCc1ccccc1)c1ccccc1 | inactive | –
Cc1c(N)cccc1[N+](=O)[O-] | inactive | –
CC(C)C[C@H]1C(=O)N2CCC[C@H]2[C@]2(O)O[C@](NC(=O)[C@@H]3C=C4c5cccc6[nH]c(Br)c(c56)C[C@H]4N(C)C3)(C(C)C)C(=O)N12 | inactive | –
COC(=O)C1=C(C)NC(COC(N)=O)=C(C(=O)OC(C)C)C1c1cccc(Cl)c1Cl (stereo not given) | inactive | –
Cc1cccc(Nc2ccccc2)c1 | inactive | –
CC1=CC[C@H](C(C)C)C=C1 | inactive | –
CCN(CC)CCNC(=O)c1cc(Br)c(N)cc1OC | inactive | –
O=C(Nc1ccccc1)c1ccccc1O | inactive | –
COc1ccc(C(=O)N2CCN(CC(=O)N3CCOCC3)CC2)cc1 | inactive | –
COc1cc(Cl)c(OC)cc1N | inactive | –
CCCCCCCCCCCCCCOS(=O)(=O)O | inactive | –
CC(CC=O)c1ccccc1 (stereo not given) | inactive | –
CCOC(=O)Cc1cccc2ccccc12 | inactive | –
C=CC(=O)OCCOCCOCCOCCOC(=O)C=C | inactive | –
COc1ccc(-c2nc3ccc(C4=NNC(=O)CC4C)cc3[nH]2)cc1 (stereo not given) | inactive | –
Cc1oc(-c2ccccc2)nc1CCOc1cccc2c1ccn2CCC(=O)O | inactive | –
CCCCNc1ccc(C(=O)OCCOCCOCCOCCOCCOCCOCCOCCOCCOC)cc1 | – | -0.482% [at 18.6 µM]
O=C(O)c1ccc(-n2nc(-c3ccccc3O)nc2-c2ccccc2O)cc1 | inactive | –
OCCN1CCN(CCCN2c3ccccc3C=Cc3ccccc32)CC1 | inactive | –
CNC(=O)CN(CCN(CCN(CC(=O)[O-])CC(=O)NC)CC(=O)[O-])CC(=O)[O-].O.[Gd+3] | inactive | –

SMILES | Potency | fluorescence, % of fluorescent control
Cc1ncc(CO)c(C=O)c1O | inactive | –
OCCNCc1ccccc1 | inactive | –
CCCCc1nc2cccnc2n1Cc1ccc(-c2ccccc2-c2nnn[nH]2)cc1 | inactive | –
CCN(CC)CCNc1ccc(CNC=O)c2sc3ccc(OC)cc3c(=O)c12 | inactive | –
COCC(C)OC(C)=O (stereo not given) | inactive | –
Cc1ccc(N=Nc2c(O)c(C(=O)O)cc3ccccc23)c(S(=O)(=O)O)c1 | inactive | –
CCC(Cl)CCC(Cl)C(Cl)CC(Cl)C(Cl)C(Cl)CCl (stereo not given) | inactive | –
CCCCC(CC)COC(=O)CCCCCCCCC(=O)OCC(CC)CCCC (stereo not given) | inactive | –
COS(=O)(=O)C(F)(F)F | inactive | –
O=[N+]([O-])c1ccc2[nH]ncc2c1 | inactive | –
CCCCCCCCCCCCCCCCCCOS(=O)(=O)O | inactive | –
CCN(CC)CCOC(=O)C(Cc1cccc2ccccc12)CC1CCCO1 (stereo not given) | – | 0.0006% [at 18.6 µM]
CN(C)CCN(Cc1ccccc1)c1ccccn1 | inactive | –
O=P(O)(OCc1ccccc1)OCc1ccccc1 | inactive | –
Nc1ncn([C@H]2C[C@H](O)[C@@H](CO)O2)c(=O)n1 | inactive | –
CCN(CC)c1ccc2c(-c3ccccc3C(=O)O)c3ccc(=[N+](CC)CC)cc-3oc2c1 | 2000 nM [fluorescent] (active) | –
CO[C@@H]1[C@H](OC(=O)/C=C/C=C/C=C/C=C/C(=O)O)CC[C@]2(CO2)[C@H]1[C@@]1(C)O[C@@H]1CC=C(C)C | inactive | –
C[C@H]1C[C@H]2[C@@H]3CCC4=CC(=O)C=C[C@]4(C)[C@@]3(Cl)[C@@H](O)C[C@]2(C)[C@@]1(O)C(=O)CO | inactive | –
Nc1c(CC(=O)O)cccc1C(=O)c1ccc(Br)cc1 | inactive | –
Cn1c(=O)cc(Oc2ccc(F)cc2F)c2cnc(NCC(C)(C)O)nc21 | inactive | –
